Measurements reported in PubChem BioAssay (EPA / NIEHS).
Several values for one entry are separate records, joined by “and”; a condition that tells them apart may be missing. Equal values may be shown once. Inconclusive results are not listed. Where a structure was tested more than once in an assay, its records may differ in their call. Activity calls are given as the source filed them. How the source made its calls: active means hit-call score of the fitted dose curve at least 0.9, where 1 is the maximum; inconclusive means response in the unintended direction; inactive means score below 0.9.

These molecules were tested against Cellular tumor antigen p53 (Homo sapiens) (UniProt P04637) (assay: TOX21_p53_BLA_p5_ratio: Tox21 HCT-116 p53 Agonism Beta-lactamase Assay, Ratio, Phase 5 (AID 2283599)).
Sequence of Cellular tumor antigen p53 (Homo sapiens) (P04637 whole entry, looked up, the tested form may be a part): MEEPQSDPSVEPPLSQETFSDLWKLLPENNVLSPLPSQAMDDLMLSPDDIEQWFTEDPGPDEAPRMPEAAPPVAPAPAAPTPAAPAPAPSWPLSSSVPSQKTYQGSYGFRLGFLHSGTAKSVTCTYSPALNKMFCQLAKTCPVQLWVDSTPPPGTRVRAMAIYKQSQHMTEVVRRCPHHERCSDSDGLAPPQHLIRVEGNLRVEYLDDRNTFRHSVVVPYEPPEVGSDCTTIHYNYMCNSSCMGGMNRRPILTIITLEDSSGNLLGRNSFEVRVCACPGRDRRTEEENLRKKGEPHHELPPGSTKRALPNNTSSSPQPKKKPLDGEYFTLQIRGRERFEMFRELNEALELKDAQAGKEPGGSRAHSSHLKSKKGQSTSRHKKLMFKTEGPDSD
From the text: TOX21_p53_BLA_p5 is a cell-based, single-readout assay that uses HCT116, a human intestinal cell line, […] in a 1536-well plate.TOX21_p53_BLA_p5_ratio is an assay readout measuring reporter gene via receptor activity and designed using inducible reporter (beta lactamase induction) detected with GAL4 b-lactamase reporter gene. The signal is derived from the ratio of cleaved (ch2) to uncleaved (ch1) reporter gene substrate used as the measure of target activity.Data from the assay component TOX21_p53_BLA_p5_ratio was analyzed into 1 assay endpoint. This assay endpoint, TOX21_p53_BLA_p5_ratio, was analyzed in the positive analysis fitting direction relative to DMSO as the negative control and baseline of activity. Using a type of inducible reporter, gain-of-signal activity can be used to understand changes in the reporter gene as they relate to the gene TP53. Furthermore, this assay endpoint can be referred to as a primary readout, because this assay has produced multiple assay endpoints and this ratio serves a reporter gene function to understand target activity. To generalize the intended target to other relatable targets, this assay endpoint is annotated to the DNA binding intended target family, where the subfamily is tumor suppressor.
Thawing Method: Place 14 mL of pre-warmed thaw medium into a 15 mL of conical tub. Remove the vial of cells to be thawed from liquid nitrogen and thaw rapidly by placing at 37C in a water bath with gentle agitation for 1-2 minutes. Decontaminate the vial by wiping with 70% ethanol before opening in a biological safety cabinet. Transfer the vial contents drop-wise into 14 mL of thaw medium in a sterile 15-mL conical tub. Centrifuge cells at 900 rpm for 4 minutes and resuspend in thaw medium. Transfer contents to the T75 tissue culture flask containing Thaw Medium and place flask in a humidified 37C/5% CO2 incubator. Switch to growth medium at first passage.Propagation Method: Aspirate medium, rinse once in DPBS, add 0.25% Trypsin/EDTA and swirl to coat the cell evenly. Add an equal volume of Growth Medium to inactivate Trypsin after 2-3 minutes incubation at 37C. Centrifuge cells at 900 rpm for 4 minutes and resuspend in growth medium. Cell should be passage or fed at least twice a week.Assay Protocol: Harvest cells from culture in growth medium and resuspend in assay medium. 2.2 Dispense 4000 cells/5 uL/well into 1536-well black/clear bottom plates using a Multidrop dispenser. After the cells were incubated at 37C for 5 hours, 23 nL of compounds dissolved in DMSO were transferred to the assay plate by a PinTool resulting in a 217-fold dilution. Incubate the plates for 16 hours at 37C, 5% CO2. Add 1 uL of 6X LiveBLAzer FRET B/G (CCF4-AM) Substrate Mixture to each well using a BioRAPTR dispenser and incubate the plates at room temperature for 2 hours. Measure fluorescence intensity at 460 and 530 nm emission and 405 nm excitation by an Envision detector. Data is expressed as the ratio of 460nm/530nm emissions. Add 4 uL of Cell-titer Glo to each well using BioRAPTR and incubate the plates at room temperature for 2 hours. Measure fluorescence intensity by a VewLux plate reader.
`CCCCCCCCOc1ccc(C(=O)c2ccccc2)c(O)c1` was tested, and the outcome was “inactive”.
`CN(C)c1ccc(C(=C2C=CC(=[N+](C)C)C=C2)c2ccc(N(C)C)cc2)cc1` was tested, and the AC50 was 47.3 µM (active) and 34 µM (active) and 25.4 µM (active).
In the case of `O=c1[nH]sc2ccccc12`, the outcome is reported as “inactive”.
`Clc1ccccc1C(c1ccccc1)(c1ccccc1)n1ccnc1` was tested, and the outcome was “inactive” and the AC50 was 86.2 µM (active).
For `CC(C)(c1cc(Br)c(O)c(Br)c1)c1cc(Br)c(O)c(Br)c1`, the AC50 was 67.7 µM (active) and 76.3 µM (active) and 65.8 µM (active).
`CCCOC(=O)c1cc(O)c(O)c(O)c1` was tested, and the outcome was “inactive”.
`Cc1cn([C@H]2C[C@H](N=[N+]=[N-])[C@@H](CO)O2)c(=O)[nH]c1=O` was tested, and the outcome was “inactive”.
`O=C=NCCCCCCN=C=O` was tested, and the outcome was “inactive”.
`CCCCCCCC[Si](OCC)(OCC)OCC` was tested, and the outcome was “inactive”.
With `O=c1ccc2ccccc2o1` the outcome was “inactive”.
In the case of `O=C1c2ccccc2C(=O)N1CCc1noc(-c2ccc(CN3CCCCCC3)s2)n1`, the outcome is reported as “inactive”.
With `CCN(CC)C(=O)c1cc(S(=O)(=O)Cc2ccccc2)c(N2CCC(c3ccccc3)CC2)cc1N(CC)CCN(C)C` the outcome was “inactive”.
With `Cc1ccc(C(C)C)cc1` the outcome was “inactive”.
With `Oc1ccc2ccccc2c1` the outcome was “inactive”.
With `CC(C)(C)c1csc(-c2cc3cc(OCc4ccccc4CC(=O)O)ccc3o2)n1` the AC50 was 47 µM (active).
For `Cc1ccc2oc(CN(Cc3ccccc3)C(=O)Nc3c(F)cc(F)cc3F)c(-c3ccc(Cl)cc3)c2c1`, the outcome was “inactive”.
`c1ccc2ccccc2c1` was tested, and the outcome was “inactive”.
With `O=C1CCC(C2CCCCC2)CC1` the outcome was “inactive”.
`CCCCCCCCCCCO` was tested, and the outcome was “inactive”.
For `Cc1cc(F)ccc1-c1cc(N2CC[C@@H](O)[C@H]2CO)ncc1N(C)C(=O)C(C)(C)c1cc(C(F)(F)F)cc(C(F)(F)F)c1`, the AC50 was 36 µM (active).
With `CN(C[C@@H](CC[N+]12CCC(C3CCCCC3)(CC1)CC2)c1ccc(Cl)c(Cl)c1)C(=O)c1cc(C(F)(F)F)cc(C(F)(F)F)c1` the AC50 was 77.8 µM (active).
In the case of `CCN(Cc1cccnc1)C(=O)c1cccc(Cl)c1[C@]1(C)C(=O)N(Cc2ccc(OC)cc2OC)c2ccc(Cl)cc21`, the AC50 is reported as 52.1 µM (active).
`CC1(C)NC(=O)N(c2ccc([N+](=O)[O-])c(C(F)(F)F)c2)C1=O` was tested, and the outcome was “inactive”.
In the case of `O=CCCCC=O`, the outcome is reported as “inactive”.
In the case of `COc1ccc2cc(S(=O)(=O)N[C@H](CC(=O)N[C@H](Cc3ccc(CN4[C@H](C)CCC[C@@H]4C)cc3)C(=O)N(C)C(C)C)c3ccc4c(c3)OCO4)ccc2c1`, the AC50 is reported as 71.9 µM (active).
For `Cc1c2ccccc2c(C)c2c1ccc1ccccc12`, the AC50 was 41.7 µM (active) and the outcome was “inactive”.
In the case of `CCN(Cc1cccc(S(=O)(=O)O)c1)c1ccc(C(=C2C=CC(=[N+](CC)Cc3cccc(S(=O)(=O)O)c3)C=C2)c2ccccc2S(=O)(=O)[O-])cc1`, the outcome is reported as “inactive”.
With `O=C(O)c1ccccc1C(=O)OCc1ccccc1` the outcome was “inactive”.
In the case of `c1ccc(C[n+]2cccc3ccccc32)cc1`, the outcome is reported as “inactive”.
With `C[C@]12CC[C@@H]3c4ccc(O)cc4CC[C@H]3[C@@H]1CC[C@H]2O` the AC50 was 73.4 µM (active) and 16.7 µM (active).
In the case of `CN1C(=O)N(c2ccccc2Br)Cc2cnc(Nc3ccc4c(c3)OCC(CO)O4)nc21` (stereo not given), the AC50 is reported as 13.6 µM (active).
For `CCCCCCCCOC(=O)c1cc(O)c(O)c(O)c1`, the AC50 was 63.3 µM (active).
In the case of `Cc1occc1C(=O)Nc1ccc(C(=O)N2CCC(F)(F)/C(=C\C(=O)N3CCC(N4CCCCC4)CC3)c3ccccc32)cc1`, the outcome is reported as “inactive”.
For `O=C(Nc1ccc(Cl)cc1)Nc1ccc(Cl)c(Cl)c1`, the outcome was “inactive” and the AC50 was 6.25 µM (active) and 12.1 µM (active).
In the case of `Cc1cccc2ccccc12`, the outcome is reported as “inactive”.
In the case of `Cc1ncc(CO)c(CO)c1O`, the outcome is reported as “inactive”.
For `CCCCCCCCCCCCO`, the outcome was “inactive”.
